# Screening results from PubChem BioAssay.
# A selection: hits, their analogues and other compounds. The true share with any hit is near 17%.
# TDP1 inh – blocks human tyrosyl-DNA phosphodiesterase 1 | 350,000 compounds, 0.28% hits | Potency, µM (doses to about 130 µM), for the others: at the top dose activity change, negative = inhibition, hits mostly inhibitors | recombinant TDP1, AlphaScreen DNA substrate cleavage | AID 485290 | Q9NUW8; further: on the % scale 0 is the no-effect control and ±100 the full control effect; nearly all actives have a fitted effect of over 40% in size
#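 Enzyme-compound mixtures sat 15 min at room temperature, followed by a 5 min reaction with 15 nM final substrate and 10 min with AlphaScreen beads. Recombinant human Tdp1 was used at 1 nM final.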
# ClpP mod – qHTS Assay for Activators of ClpP | purified B. subtilis ClpP, FRET peptide cleavage, 20 min | Potency, µM (top dose mostly 57.5 µM), without a hit: at the top dose activity change, negative = active | 340,000 compounds, 1.9% hits | AID 651965, 2013; active means well fitted falling curve with a large enough effect; inconclusive means small, poorly fitted or top-dose-only effect; inactive means no such curve, though single readings can be large or run the other way; further: the source files actives as falling curves though it sought activators and does not explain the sign; nearly all actives have a fitted effect of over 65% in size
# Target sequence (P80244 whole entry, looked up): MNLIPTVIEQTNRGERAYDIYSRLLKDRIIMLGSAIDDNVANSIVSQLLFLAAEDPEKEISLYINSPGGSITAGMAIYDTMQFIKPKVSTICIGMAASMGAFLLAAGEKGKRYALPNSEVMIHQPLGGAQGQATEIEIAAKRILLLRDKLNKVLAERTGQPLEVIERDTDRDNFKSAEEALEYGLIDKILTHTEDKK
#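 FRET quenching reversal measured ClpP activation: 10 microg/mL B. subtilis ClpP at pH 8 with the FRET-FV decapeptide, read at 430 nm after 320 nm excitation. The 20-min minus 0-min signal was scaled between DMSO/no-enzyme wells and ADEP (5.8 microM final).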
# DT40 TDP1 no CPT – qHTS for Inhibitors of human tyrosyl-DNA phosphodiesterase 1 (TDP1): qHTS in cells in absence of CPT. DT40 Tdp1-/- hTDP1 cells, no CPT, ATP luminescence, 48 h. Potency, µM (doses to about 46.2 µM), for the others: at the highest dose activity change, negative = growth inhibition, actives largely listed as inhibitors. 420,000 compounds, 15% hits. AID 686978, 2013; further: on the % scale 0 is the no-effect control and ±100 the full control effect; nearly all actives have a fitted effect of over 55% in size
#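 DT40 Tdp1-/-;hTDP1 cells, no CPT (DMSO vehicle only), 400 cells/well; compounds pin-transferred; ≥48 hr, 37 °C; CellTiter-Glo 30 min RT dark, luminescence read.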
# DT40 TDP1 CPT – DT40-hTDP1 cell growth loss with CPT; Potency, µM (highest dose often 46.2 µM), without a hit: top-dose activity change, negative = growth inhibition, hits mostly inhibitors; 420,000 compounds, 12% hits; chicken DT40 Tdp1-/-;hTDP1 cells + 20 nM CPT, ATP luminescence, 48 h; further: on the % scale 0 is the no-effect control and ±100 the full control effect; nearly all actives have a fitted effect of over 55% in size
#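 Chicken DT40 Tdp1-/- cells complemented with human TDP1, 400 cells/well, exposed to compounds plus 20 nM camptothecin for at least 48 h at 37 C; viability read as ATP content by CellTiter-Glo luminescence.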
# Numbers without * were called inactive; ? = inconclusive; / = no result shown; [ ] = dose if it differs, or a comment. Unless noted, the call rests on the fitted dose curve; in most records, active means well fitted curve in the direction sought with a large enough effect; inconclusive means small, poorly fitted or top-dose-only effect, or another doubt; inactive means no such curve, though single readings can be large; an effect the other way counts as inactive or inconclusive. Potency means the concentration at half of the fitted maximal effect.
SMILES,TDP1 inh,ClpP mod,DT40 TDP1 no CPT,DT40 TDP1 CPT
COc1ccc(C(O)c2nc(-c3cccc(O)c3)cs2)cc1 (centres undefined),/,-1%,?,?
COc1ccc(CC(=O)N(C)Cc2ccc(Cl)cc2)cc1S(=O)(=O)N1CCOCC1,/,-11%,?,?
CN=C1SC(CC(=O)Nc2ccccc2F)C(=O)N1/N=C/c1ccc(O)c(OC)c1 (centres undefined),8%,-4%,13µM*,23µM*
CCc1noc(-c2ccc(NC(C)c3ccccc3)c([N+](=O)[O-])c2)n1 (centres undefined),11%,0%,?,18µM*
CC(Cl)C(=O)NC(=O)NC12CC3CC(CC(C3)C1)C2 (centres undefined),0%,-1%,21µM*,16µM*
CC(C)C1CC(CCN)(c2ccccc2)CCO1 (centres undefined),/,-3%,-11%,?
COc1ccc(CN2C(=NC(=O)COc3ccccc3)SC3CS(=O)(=O)CC32)cc1 (centres undefined),4%,1%,-26%,-7%
CCOc1cc(C(=S)N2CCOCC2)ccc1OS(=O)(=O)c1ccc(OC)cc1,0%,/,?,-4%
CCOC(=O)c1c(-c2ccccc2)oc2ccc(OCC(O)CN(C)C)cc12 (centres undefined),/,/,23µM*,?
CCC(=NCc1ccccc1)C1=C(O)C(C(=O)OC)C(C)(C)CC1=O (centres undefined),-5%,3.2µM*,?,-13%
O=C1c2ccccc2S(=O)(=O)c2cc(C(=O)N3CCC(N4CCCC4)CC3)ccc21,/,2%,-7%,-15%
Cc1cc(=O)n2nc(N3CCC(C(=O)Nc4ccc(Br)c(C)c4)CC3)sc2n1,8%,0%,-29%,15µM*
Cc1nn(-c2ccccc2)c(Cl)c1/C=N/NC(=O)CNC(=O)c1ccccc1Cl,3%,0%,?,21µM*
FC(F)Sc1ccc(N=C2NN=C(c3ccc4c(c3)OCCO4)CS2)cc1,10%,-3%,21µM*,18µM*
Cc1ccc(NC(=O)C2CCC(N3C(=O)C4CCCCC4C3=O)CC2)cc1 (centres undefined),/,/,?,-16%
COc1cccc(NC(=O)CSc2nc3c(oc4ccccc43)c(=O)n2Cc2ccco2)c1,8%,-26%,9.2µM*,9.2µM*
Cc1c(C(=O)NN2CCCCC2)nn(-c2ccc(Cl)cc2Cl)c1-c1ccc(Cl)cc1,6%,/,19µM*,?
O=P(OC1CCCCC1)(OC1CCCCC1)C(Nc1ccccc1)c1cccnc1 (centres undefined),/,/,15µM*,?
CCn1c2ccccc2c2nc3cc(S(=O)(=O)N4CCOCC4)ccc3nc21,1%,-4%,13µM*,15µM*
O=C1NC(c2ccccc2)=C(c2ccc3ccccc3n2)C(c2ccccc2)N1 (centres undefined),8%,/,26µM*,?
OCC(O)/C=N/Nc1nc(N2CCCCC2)nc(N2CCCCC2)n1 (centres undefined),4%,-2%,17%,-19%
COc1ccc(CN2CCN(S(=O)(=O)c3ccc(NC(C)=O)cc3)CC2)cc1OC,-7%,0%,?,?
CCc1ccccc1NC(=O)CNC(=O)CCc1nc2sc3c(c2c(=O)[nH]1)CCCC3,/,9%,1%,-16%
C=C1CC[C@H](O)C/C1=C/C=C1\CCC[C@]2(C)C([C@H](C)CC[C@@H](O)C(C)(C)O)CC[C@@H]12 (some centres undefined),2%,/,/,/
COC(=O)[C@@H]1CCCN1Cc1ccc2c(c1)CN(Cc1ccccc1)CCO2,/,/,-36%,15%[9.04 µM]
SMILES,TDP1 inh,ClpP mod,DT40 TDP1 no CPT,DT40 TDP1 CPT
S=c1[nH]nc(-c2ccco2)n1-c1ccccc1Cl,3%,/,-2%,2%
CC(=O)C1=CN(Cc2ccccc2)CCC1=O,/,-2%,-8%,-1%
COc1ccc(N(C(=O)c2snc(C(N)=O)c2N)C(C(=O)NC2CCCCC2)c2ccc(C)o2)cc1 (centres undefined),/,/,16µM*,?
COc1ccc(-n2nc3c(c2NC(=O)CCCl)CSC3)cc1,/,/,18µM*,?
Cc1cc(C)c(NC(=O)CSc2ccc(-c3ccccn3)nn2)c(C)c1,-2%,-1%,23µM*,23µM*
CC(=O)N1CCc2c(sc3nc(SCC(C)C)n(-c4ccc(C)c(Cl)c4)c(=O)c23)C1,12%,4%,?,23µM*
O=C(NCc1ccccc1)c1cc(C2CCCCN2C(=O)OCCF)on1 (centres undefined),/,-2%,-10%,1%
C=CCn1c(SCc2cc(C(C)=O)ccc2OCC)nc2ccccc2c1=O,-2%,-2%,0.82µM*,1.6µM*
Cc1ccc(S(=O)(=O)NCCC(=O)N2CCN(c3cccc(Cl)c3)CC2)cc1C,5%,0%,?,15µM*
CCC(C)(C)NC(=O)COc1ccc(C(=O)c2ccccc2)cc1,3%,-1%,0%,-7%
O=C(NCC(c1cccnc1)N1CCc2ccccc2C1)C(=O)Nc1ccc(Cl)cc1 (centres undefined),4%,-1%,8.2µM*,12µM*
CC(=O)Nc1ccc(/C=C/c2ccc3c([N+](=O)[O-])cccc3n2)cc1,5%,1%,2%,6%
O=C(c1ccc(-n2c(SCc3cc(F)ccc3F)nc3ccccc3c2=O)cc1)N1CCOCC1,-4%,-4%,26µM*,12µM*
COCCNC(=O)C1(C)CCN(Cc2ccccc2C#N)C1 (centres undefined),/,1%,5%,-21%
O=C(NCCCc1nc2ccccc2n1Cc1ccccc1Cl)c1ccco1,2%,-2%,16µM*,29µM*
COc1ccc(S(=O)(=O)NCC(c2ccco2)N2CCN(c3ccccc3F)CC2)cc1C (centres undefined),10%,2%,18µM*,21µM*
O=C(NCc1ccccc1)C12CN(Cc3ccccc3)CC1C(c1cccc([N+](=O)[O-])c1)=NO2 (centres undefined),4%,1%,23µM*,?
Cc1nn(C(C)C(=O)N2CCN(c3ccc(Cl)cc3)CC2)c(=O)c2cc3occc3n12 (centres undefined),3%,-6%,16µM*,?
O=C(CSc1nc2ccncc2[nH]1)Nc1ccccc1C(F)(F)F,4%,0%,15µM*,?
O=C(c1ccco1)N1CCN(c2ncnc3c2cnn3-c2ccccc2)CC1,3%,-2%,29µM*,?
CCCCn1cnc2c(SCCc3ccccc3)nc(N)nc21,/,28µM*,?,-21%
COc1ccc(CCN2CCC(CNC(=O)c3cnn(-c4ccccc4)c3C3CCN(C(=O)OC(C)(C)C)CC3)CC2)cc1,-1%,1%,8.2µM*,12µM*
Fc1ccc(-n2c(-c3cccs3)nc3nc4ccccc4nc32)cc1,3%,1%,?,-13%
Cc1nc(CC(=O)NCC2Cc3cc(F)cc(-c4ccc(F)c(C)c4)c3O2)cs1 (centres undefined),/,/,13µM*,7%[9.04 µM]
